Hits are enriched below; roughly 2.6% of the tested compounds scored in any of these assays.
p53 PUMA act = mutant p53 pathway reactivation; activation, % at 9.98 µM; AID 624151; SW480 PUMA-promoter luciferase; 28,000 compounds, 1.5% hits; in the data active = activation above about 52%
p53 mut binder = mutant p53 (human) binding. small molecule microarray binding, anti-GST fluorescence. calls only. 17,000 compounds, 0.4% hits. AID 624136;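 active = compounds whose four printed spots each glow above background more than chance allows, each with a p-value under 7%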
Myc binder = c-Myc (human) binding. calls only. P01106. 17,000 compounds, 1.5% hits. small molecule microarray, His-c-Myc binding, anti-His fluorescence;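 active = spot fluorescence over background with P-value below 7% in all four replicate spots, showing protein binding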
STAT3 binder = binders of human STAT3. Small molecule microarray, His-STAT3 binding, anti-His fluorescence. calls only. 17,000 compounds, 0.2% hits. P40763. AID 624138;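 active = compounds whose four printed spots each show fluorescence over background unusually high for their array block, chance value under 7%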
Target sequence (P40763 whole entry, looked up): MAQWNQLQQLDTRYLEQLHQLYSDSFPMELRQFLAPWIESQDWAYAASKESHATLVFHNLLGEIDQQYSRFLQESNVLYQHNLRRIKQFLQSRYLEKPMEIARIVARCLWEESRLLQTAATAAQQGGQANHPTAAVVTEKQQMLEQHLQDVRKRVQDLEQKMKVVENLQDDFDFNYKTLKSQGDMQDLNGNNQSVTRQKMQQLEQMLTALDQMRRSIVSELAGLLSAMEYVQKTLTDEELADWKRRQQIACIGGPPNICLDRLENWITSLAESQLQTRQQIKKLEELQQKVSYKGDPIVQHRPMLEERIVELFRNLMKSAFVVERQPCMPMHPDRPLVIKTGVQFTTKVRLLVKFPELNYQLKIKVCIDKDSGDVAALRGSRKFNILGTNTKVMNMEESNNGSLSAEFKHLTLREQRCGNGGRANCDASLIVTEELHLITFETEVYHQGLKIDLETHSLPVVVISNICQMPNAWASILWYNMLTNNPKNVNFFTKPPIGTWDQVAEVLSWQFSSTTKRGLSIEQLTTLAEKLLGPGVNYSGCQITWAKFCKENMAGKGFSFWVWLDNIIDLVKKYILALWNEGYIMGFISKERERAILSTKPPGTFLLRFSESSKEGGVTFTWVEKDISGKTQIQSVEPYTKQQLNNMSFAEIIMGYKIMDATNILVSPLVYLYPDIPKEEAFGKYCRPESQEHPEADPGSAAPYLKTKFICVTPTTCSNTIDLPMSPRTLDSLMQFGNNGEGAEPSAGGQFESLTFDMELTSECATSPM
NFkB binder = binders of human NF-kappa-B p105; AID 624139; 17,000 compounds, 1.3% hits; calls only; Small molecule microarray, anti-His fluorescence binding; P19838;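 active = spot fluorescence over background significantly raised, with a chance value under 7% in all four replicate spots of the compound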;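 note: probe protein is his-tagged human p50 processed subunit at 1 µg/ml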
Hits are given with their value; - = inactive; . = no result given; + = active, no number.

SMILES	p53 PUMA act	p53 mut binder	Myc binder	STAT3 binder	NFkB binder
COc1ccc(NC(=O)CSc2nnc(C)s2)c([N+](=O)[O-])c1	-	.	.	.	.
COc1ccc(CN(C)C[C@H]2OCCCC[C@H](C)Oc3ccc(NC(=O)Nc4c(C)noc4C)cc3C(=O)N([C@H](C)CO)C[C@@H]2C)cc1	-	-	+	-	-
COC(=O)c1cccc(NC(=O)CSc2nc(C)c3c(n2)CCCC3)c1	-	.	.	.	.
O=C(COc1ccc(Cl)cc1Br)NCc1ccccn1	75.7	.	.	.	.
N#Cc1cc2c(nc1SCC(=O)Nc1cc(C(F)(F)F)ccc1Cl)CCCCC2	-	.	.	.	.
Cc1cc(I)cnc1NC(=S)NC(=O)c1ccco1	75.7	-	-	-	-
COC(=O)c1c(NC(=O)c2ccccc2N(C)S(C)(=O)=O)sc2c1CCCC2	-	-	-	-	-
CCc1ccc(OCC(=O)Nc2cc(OC)ccc2OC)c(Br)c1	58.0	.	.	.	.
CC(=O)Nc1ccc(NC(=O)CN2C(=O)COc3ccc(Cl)cc32)cc1	-	.	.	.	.
COc1c(Cl)cc(Cl)cc1CNCCNCC(C)O (stereo unspecified)	-	+	-	+	-
COc1ccc(NC(=O)CSc2nc3ccccc3o2)c([N+](=O)[O-])c1	69.1	-	-	-	-
CC(=O)OC(C)(C)[C@@H]1Cc2cc3ccc(=O)oc3cc2O1	-	-	-	-	-
COc1ccc(C(=O)Cn2c3ccccc3n3nc(-c4cccs4)nc23)cc1	-	.	.	.	.
C[C@H](CO)N1C[C@H](C)[C@@H](CN(C)C(=O)C2CCCCC2)OCCCC[C@H](C)Oc2ccc(NS(=O)(=O)c3cccs3)cc2C1=O	-	-	-	-	-
C[C@@H]1CC[C@]2(C(=O)O)CC[C@]3(C)C(=CCC4[C@@]5(C)C[C@@H](O)[C@@H](O)C(C)(C)C5CC[C@]43C)C2[C@]1(C)O (stereo partly specified)	-	-	-	-	-
COC1CC(OC2CCC3(C)C(CCC4(O)C3CC(OC(=O)c3ccccc3)C3(C)C(O)(C(C)=O)CCC43O)C2)OC(C)C1OC1CC(OC)C(OC2OC(C)C(OC3OC(CO)C(O)C(O)C3O)C(OC)C2O)C(C)O1 (stereo unspecified)	-	-	+	-	+
COC(=O)c1ccccc1NC(=O)COc1ccc(C(C)(C)C)cc1Br	-	.	.	.	.
C=CCOC(=O)[C@H]1[C@@H]2C(=O)O[C@@H](c3ccccc3)[C@@H](c3ccccc3)N2[C@@H](c2ccc(OCCOC(=O)[C@@H]3C[C@@H]4C(=O)N[C@@H](Cc5ccccc5)C(=O)N4[C@@H]3c3cccc(OCCO)c3)cc2)[C@]12C(=O)Nc1ccccc12	.	-	-	-	+
O=C(NCc1ccccn1)Nc1ccccc1Cl	142.8	.	.	.	.
CCOC(=O)c1c(CSc2nc(C)cc(C)n2)nc2c3ccccc3ccn12	90.4	.	.	.	.
C[C@@H]1CCCCO[C@@H](CN(C)C(=O)C2CCCCC2)[C@H](C)CN([C@H](C)CO)C(=O)c2cc(NS(=O)(=O)c3cccs3)ccc2O1	-	-	-	-	-
Cc1noc(C)c1NC(=O)Nc1ccc2c(c1)C(=O)N([C@H](C)CO)C[C@H](C)[C@@H](CN(C)C(=O)C1CCCCC1)OCCCC[C@H](C)O2	-	-	+	-	-
CC(C)C[C@H](NC(=O)[C@@H](O)[C@H](N)Cc1ccccc1)C(=O)O	-	.	.	.	.
COc1ccc(OCC(=O)Nc2ccccc2OC(F)F)cc1	64.7	-	-	-	-
Cc1ccc(NC(=O)COc2ccc3ccccc3c2Br)c([N+](=O)[O-])c1	64.1	.	.	.	.
SMILES	p53 PUMA act	p53 mut binder	Myc binder	STAT3 binder	NFkB binder
C[C@@H]1CCCCO[C@@H](CN(C)C(=O)c2ccccc2)[C@@H](C)CN([C@H](C)CO)C(=O)c2cc(NC(=O)Nc3cccc4ccccc34)ccc2O1	.	+	+	-	+
O=C(NCc1ccccn1)Nc1ccc(F)cc1F	-	-	-	-	-
C[C@H](CO)N1C[C@H](C)[C@@H](CN(C)CC2CC2)OCCCC[C@H](C)Oc2ccc(NC(=O)Nc3cccc4ccccc34)cc2C1=O	.	-	-	-	+
CCc1ccc(OCC(=O)Nc2ccccc2C#N)cc1	64	.	.	.	.
Cc1nc2n(CC(=O)c3cccs3)c3ccccc3n2n1	-	.	.	.	.
Cc1sc2ncnc(SCC(=O)C(C)(C)C)c2c1C	59.9	.	.	.	.
C[C@H](CO)N1C[C@H](C)[C@@H](CN(C)CC2CCCCC2)Oc2ccc(NC(=O)Nc3ccc4c(c3)OCO4)cc2C1=O	-	+	+	-	+
C[C@@H]1CN([C@@H](C)CO)C(=O)c2cc(NC(=O)Nc3ccc4c(c3)OCO4)ccc2O[C@@H]1CN(C)CC1CCCCC1	-	-	-	-	-
CCOC(=O)c1cnc2c(C)c(C)ccc2c1NCCN(C)C	-	+	-	-	-
O=C(CNC(=O)c1cn(-c2ccccc2)nc1-c1ccccc1)c1ccccc1	121.2	-	-	-	-
CC(=O)NCCCC[C@@H]1NC(=O)[C@H]2C[C@@H](C(=O)NCCCCCCNC(=O)CS)[C@@H](c3ccc(O)cc3)N2C1=O	.	-	-	-	-
CC(C)NC(=O)Nc1ccc2c(c1)C(=O)N([C@H](C)CO)C[C@H](C)[C@H](CN(C)S(=O)(=O)c1ccccc1)OCCCC[C@@H](C)O2	-	-	-	-	-
COC(=O)c1cc(-c2ccccc2)sc1NC(=S)Nc1cccc(NC(C)=O)c1	-	.	.	.	.
Cc1ccc(-c2noc(CSc3nnc(C)n3-c3cccc(C)c3)n2)cc1	-	.	.	.	.
O=S(=O)(Nc1ncccn1)c1ccc(NC(=S)Nc2ccc3c(c2)CCC3)cc1	-	.	.	.	.
CC(C)NC(=O)Nc1ccc2c(c1)C(=O)N([C@@H](C)CO)C[C@@H](C)[C@@H](CN(C)S(=O)(=O)c1ccccc1)OCCCC[C@@H](C)O2	-	-	+	+	-
C/C=C(\C)C(=O)OC(C)(C)C1Cc2cc3ccc(=O)oc3cc2O1 (stereo unspecified)	-	+	-	-	-
CCc1ccc(OCC(=O)Nc2ccc(-c3nc4ccccc4o3)c(O)c2)cc1	59.0	.	.	.	.
CS(=O)(=O)N(CC(=O)Nc1ccc(I)cc1)c1ccc(Cl)c(Cl)c1	-	.	.	.	.
COCCNc1ncnc2c1cnn2-c1cccc(C)c1	101.5	-	-	-	-
C[C@H](CO)N1C[C@H](C)[C@@H](CN(C)CC2CCCCC2)Oc2ccc(NS(=O)(=O)c3ccc(Cl)cc3)cc2CC1=O	-	-	-	-	-
Cc1sc(NC(=S)NC(=O)c2ccco2)c(C(N)=O)c1C	59.1	.	.	.	.
CC(=O)c1ccc(NC(=O)CC2Nc3cccc4cccc(c34)NC2=O)cc1 (stereo unspecified)	-	.	.	.	.
Cc1noc(C)c1S(=O)(=O)Nc1cccc2c1O[C@H](CN(C)Cc1ccc(C(F)(F)F)cc1)[C@H](C)CN([C@H](C)CO)C2=O	-	-	-	-	-
C[C@@H]1CCCCO[C@H](CN(C)CC2CCCCC2)[C@H](C)CN([C@@H](C)CO)C(=O)c2cc(NC(=O)NC3CCCCC3)ccc2O1	.	-	-	-	+
C[C@@H]1CN([C@@H](C)CO)C(=O)c2cc(NC(=O)Nc3cccc4ccccc34)ccc2O[C@@H](C)CCCCO[C@@H]1CN(C)C	-	-	-	-	-
Cc1ccc(S(=O)(=O)Nc2ccc3c(c2)CC(=O)N([C@H](C)CO)C[C@@H](C)[C@H](CN(C)CC2CCCCC2)O3)cc1	-	.	.	.	.
O=C(CC1NC(=O)NC1=O)Nc1ccccc1 (stereo unspecified)	-	-	-	-	-
